Assay outcomes deposited in PubChem BioAssay by National Center for Advancing Translational Sciences (NCATS).
DT40 TDP1 no CPT – qHTS for Inhibitors of human tyrosyl-DNA phosphodiesterase 1 (TDP1): qHTS in cells in absence of CPT | DT40 Tdp1-/- hTDP1 cells, no CPT, ATP luminescence, 48 h | Potency, µM (series often up to 46.2 µM), without a hit: at the top dose activity change, negative = growth inhibition, actives largely listed as inhibitors | hit rate 15% among 420,000 | AID 686978, 2013; also: nearly all actives have a fitted effect of over 55% in size
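Luminescent ATP content (CellTiter-Glo) served as the growth readout. Knockout chicken DT40 cells expressing human TDP1 were exposed to compounds without camptothecin for a minimum 48 hr at 37 °C.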
KB-3-1 tox – qHTS assay for MDR1-selective chemotherapeutics: Primary screen using the parental adenocarcinoma cell KB-3-1 | KB-3-1 viability, CellTiter-Glo ATP luminescence, 72 h | Potency, µM (top dose mostly 46.1 µM), usual class: cytotoxic | hit rate 1.4% among 400,000 | AID 1347075, 2019; also: nearly all actives have a fitted effect of over 60% in size
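KB-3-1 cells, DMEM (no phenol red) + 10% FBS; compound by pin transfer, 72 h, 37 °C. Readout: CellTiter-Glo luminescence after 10 min. Data normalized, curve-fitted.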
HT1080-NT tox – qHTS for induction of synthetic lethality in tumor cells producing 2HG: qHTS for the HT-1080-NT fibrosarcoma cell line | HT-1080-NT fibrosarcoma viability, CellTiter-Glo ATP luminescence, 48 h | Potency, µM (titrated, usually from 46.1 µM), for inactives: top-dose activity, negative = less viability, most hits filed as cytotoxic | hit rate 1.6% among 360,000;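 also: NT is the 2HG producing partner of a matched IDH1 knockdown line; 0% = DMSO-treated cells and -100% = media-only wells without cells; nearly all actives have a fitted effect of over 55% in size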
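Read-out is CellTiter-Glo luminescence after 10 minutes at room temperature, following 48 hours' compound treatment of HT-1080-NT cells (750 cells/well, RPMI, 5% FBS, 37 degrees C).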
HT1080 IDH1KD tx – qHTS for induction of synthetic lethality in tumor cells producing 2HG: qHTS for the HT-1080-IDH1KD cell line; HT-1080 IDH1 knockdown viability, ATP luminescence, 48 h; Potency, µM (titrated, usually from 46.1 µM), without a hit: at the highest dose activity, negative = toxicity, actives largely listed as cytotoxic; hit rate 2% among 360,000;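 also: 0% = DMSO wells and -100% = cell-free medium wells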
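HT-1080-IDH1KD cells (IDH1 knocked down), 750/well in RPMI with 5% FBS, treated with compound 48 h at 37 degrees C. Viability by CellTiter-Glo luminescence, normalised to DMSO and no-cell wells; concentration-response curves classed.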
TDP1 cell CPT – qHTS for Inhibitors of human tyrosyl-DNA phosphodiesterase 1 (TDP1): qHTS in cells in presence of CPT; hit rate 12% among 420,000; chicken DT40 Tdp1-/-;hTDP1 cells + 20 nM CPT, ATP luminescence, 48 h; Potency, µM (titrated, usually from 46.2 µM), without a hit: at the top dose activity change, negative = growth inhibition, hits mostly inhibitors; also: nearly all actives have a fitted effect of over 55% in size
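Chicken DT40 Tdp1-/- cells stably complemented with human TDP1 were seeded at 400 cells/well in medium containing 20 nM camptothecin, exposed to pin-transferred compounds, and grown at 37 °C for at least 48 hr. Viability was read as ATP luminescence.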
KB-V1 MDR tox – qHTS assay for MDR1-selective chemotherapeutics: Primary screen using the drug-selected MDR subline cells KB-V1; AID 1347076, 2019; hit rate 3.4% among 400,000; Potency, µM (titrated, usually from 46.1 µM), hits mostly cytotoxic; KB-V1 MDR cells viability, CellTiter-Glo, 72 h; also: nearly all actives have a fitted effect of over 60% in size
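In this primary screen, KB-V1 cells overexpressing P-gp are incubated with library compounds (lowest to highest concentration) for 72 h at 37 degrees C before a luminescent ATP viability read.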
Starred values were filed as active, the others as inactive; i = inactive; ? = inconclusive; nt = no result given; [ ] = remark or other dose. Rows were chosen to be rich in hits. Some 19% of all compounds tested hit in one or more screens of this group. Calls follow the shape of the dose curve; as a rule, active = well fitted curve in the direction sought with a large enough effect; inconclusive = small, poorly fitted or top-dose-only effect, or another doubt; inactive = no such curve, though single readings can be large; an effect the other way counts as inactive or inconclusive. Unless noted, % is scaled to controls: 0 for no effect and ±100 for the full control effect; potency is read from the fitted curve at half-maximal effect.

SMILES	DT40 TDP1 no CPT	KB-3-1 tox	HT1080-NT tox	HT1080 IDH1KD tx	TDP1 cell CPT	KB-V1 MDR tox
Clc1cccc(CNc2ccn3nc(-c4ccc(OCCN5CCOCC5)cc4)cc3n2)c1	11.6µM*	?	16.4µM*	?	8.2µM*	?
CC(=O)NCCC(=O)N1CCc2c([nH]c3ccccc23)C1c1cccc(Cl)c1 (configuration not stated)	14.6µM*	i	?	-26.8%	?	i
CCOC(=O)c1c(NC(=O)COc2ccccc2OCC)sc2c1CC(C)(C)NC2(C)C	5.8µM*	i	-13.6%	3.0%	6.51µM*	?
COc1cccc(NC(=O)c2ccc(CN3CCc4ccccc4C3)cc2)c1	?	i	-10.1%	-18.2%	16.4µM*	i
CC(=O)Nc1ccc(-c2ccnc3c2CC(C)(C(=O)Nc2cccc(Oc4ccccc4)c2)O3)cc1 (configuration not stated)	16.4µM*	?	?	?	25.9µM*	?
CCCc1cc(=O)[nH]c(SCc2nc(-c3ccccc3)no2)n1	-27.6%	i	nt	nt	-14.9%	i
O=S(=O)(c1cccc(F)c1)N1CCN(c2nc(-c3cccs3)nc3ccccc23)CC1	?	i	nt	nt	?	i
Cc1ccc(NC(=O)C2CCN(C(=O)c3ccco3)CC2)cc1	0.3%	?	13.3%	27.6%	-2.6%	i
CSc1nc2[nH]c3c(c2c2ncnn12)CCCC3	?	i	-3.1%	-10.0%	14.6µM*	i
COc1ccc(/C=C\C(=O)CC(O)(c2ccccc2)C(F)(F)F)cc1 (configuration not stated)	14.6µM*	i	?	11.2µM*	16.4µM*	?
CCN1c2ccccc2-c2nc(SCC(=O)NCc3ccc(Cl)cc3)ncc2S1(=O)=O	?	i	nt	nt	?	i
COc1cccc(/C=N/n2c(SC)nnc2-c2ccccc2)c1O	16.4µM*	?	?	?	10.3µM*	?
COC(=O)[C@H]1C[C@@]2(O)CN(S(=O)(=O)c3ccc(C)cc3)C[C@@]2(OC(=O)Nc2cccs2)C[C@H]1C(=O)OC	?	i	3.0%	-8.2%	?	i
COc1ccc(NC(=O)/C(C#N)=C/C=C/c2ccco2)cc1	9.2µM*	7.31µM*	?	?	8.2µM*	13µM*
Cc1ccc(C(CNS(=O)(=O)c2ccc(F)cc2C)N2CCN(C)CC2)cc1 (configuration not stated)	?	i	-30.4%	-17.5%	18.4µM*	i
O=C(CCl)c1ccc2c(c1)CCCC2	0.794µM*	i	nt	nt	0.891µM*	i
CC(NC(=O)CCl)c1ccccc1Br (configuration not stated)	14.6µM*	?	-16.3%	?	?	?
Cc1ccc(C)c(NC(=O)CCN2C(=O)c3ccccc3C2=O)c1	19.2%	i	10.3%	1.3%	-2.0%	?
COc1ccc(/C(C)=N/NC(=O)CNC(=O)c2cccs2)cc1OC	-24.4%	i	-0.5%	-2.9%	1.1%	i
CCCCn1c(N)c(N(CCOC)C(=O)CSc2ccc([N+](=O)[O-])cc2)c(=O)[nH]c1=O	-18.7%	i	2.1%	-2.1%	-12.0%	i
CCC(=O)N1CCC1(C)C(=O)Nc1ccc(OC(F)F)cc1 (configuration not stated)	-8.3%	i	27.0%	4.4%	7.7%	i
Cn1nnnc1SCCNCc1ccccc1OCc1ccccc1F	?	i	nt	nt	18.4µM*	i
CCc1cc(C(=O)Cc2cnn(-c3ccccc3)c2)c(O)cc1O	-19.9%	i	-2.4%	-17.3%	-20.2%	23.1µM*
CCOC(=O)[C@]12CCC=C1N(Cc1ccc(Cl)cc1Cl)C(=O)[C@H](CC(=O)NCc1cccc3ccccc13)C2	23.1µM*	i	-27.0%	-23.0%	?	?
Cc1cccc(-c2noc(CCCC(=O)NC3CCCC3)n2)c1	?	i	-13.0%	-15.5%	?	i
SMILES	DT40 TDP1 no CPT	KB-3-1 tox	HT1080-NT tox	HT1080 IDH1KD tx	TDP1 cell CPT	KB-V1 MDR tox
Cc1ccc(Cl)c(NC(=O)COC(=O)c2cc[n+]([O-])cc2)c1Cl	-2.3%	i	-2.4%	-4.3%	0.5%	i
O=C(Nc1nnc(Cc2ccccc2)s1)C1CCN(C(=O)c2cccs2)CC1	?	i	nt	nt	?	i
COCCOC(=O)c1c(C)oc2ccc(NS(=O)(=O)c3ccc(C)cc3)cc12	25.9µM*	i	19.2%	-7.3%	?	8.2µM*
COc1ccc(-c2nn(-c3ccccc3)cc2C(=O)NC(=S)Nc2cc(Cl)ccc2Cl)cc1	0.8%	i	12.2%	15.8%	-20.2%	i
CCN(CC)CCN(C(=O)/C=C/c1cccs1)c1nc2ccc(C)cc2s1	6.51µM*	i	-6.2%	?	?	i
COc1ccccc1OCc1ccc(C(=O)Nc2cc(OC)c(OC)c(OC)c2)o1	?	i	-1.9%	-16.1%	?	i
CC(C)CNC(=S)N1CCC(C(=O)c2ccc(Cl)cc2)CC1	?	i	-12.2%	-20.9%	10.3µM*	i
COc1ccc(CCNCc2csc3nc4ccccc4n23)cc1OC	9.2µM*	?	-6.3%	-16.8%	11.6µM*	?
O=C(N/N=C\c1ccc(-c2ccccc2[N+](=O)[O-])o1)C1COc2ccccc2O1 (configuration not stated)	-11.8%	i	9.1%	7.6%	0.5%	i
Cc1ccc2nc(-c3ccc(C#N)cc3)c(Cc3ccccc3)n2c1	?	i	1.9%	0.8%	?	?
COc1ccccc1CNC(=O)C1CCN(Cc2nc(-c3cccc(Cl)c3)oc2C)CC1	?	?	0.4%	15.0%	20.6µM*	i
O=C1CC(c2cccc(Cl)c2)CC(O)=C1C=NC1CCCC1 (configuration not stated)	-18.2%	i	-2.3%	8.2%	-13.0%	20.6µM*
